Values without a mark were called inactive. No rule for the calls is given here.
These compounds were tested against Pantothenate synthetase (Mycobacterium tuberculosis (strain ATCC 25618 / H37Rv)) (UniProt P9WIL5) (assay: Recombinant Mtb pantothenate synthetase (PanC) inhibitors, coupled enzyme, confirmatory (AID 375;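 also: 0% = full reaction with vehicle and 100% = no enzyme background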)). Conditions: coupled enzyme assay; at 10 µM, hits give high values.
Chain of Pantothenate synthetase (Mycobacterium tuberculosis (strain ATCC 25618 / H37Rv)) (P9WIL5 whole entry, looked up): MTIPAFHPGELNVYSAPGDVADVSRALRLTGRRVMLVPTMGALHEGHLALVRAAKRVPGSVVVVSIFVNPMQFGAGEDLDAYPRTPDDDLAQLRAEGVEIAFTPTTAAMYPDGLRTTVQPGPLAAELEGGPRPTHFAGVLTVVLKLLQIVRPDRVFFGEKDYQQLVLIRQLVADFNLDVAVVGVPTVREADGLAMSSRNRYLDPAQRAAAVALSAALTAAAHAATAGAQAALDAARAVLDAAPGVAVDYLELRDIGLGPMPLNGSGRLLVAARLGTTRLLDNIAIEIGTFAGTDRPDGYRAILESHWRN

First: O=C(NCCN1CCCC1)C1COc2ccccc2O1 (configuration not stated)
Second: COc1ccc(N2CCN(CCCNC(=O)C3CCCN(S(=O)(=O)c4cnc[nH]4)C3)CC2)cc1 (configuration not stated)
The inhibition of the first is higher: 3% for the first, 0% for the second.

Compared with `CCOc1nc(SCCOc2ccccc2)nc(N(C)C)n1`, `CCC1C(=O)N=C(SCC(=O)Nc2cccc3ccccc23)NC1=O` (configuration not stated) is lower in inhibition: 4% for the first, 0% for the second.

Compared with `COc1ccc(CC(=O)NC2CCN(CC(=O)Nc3ccc4c(c3)OCCO4)CC2)cc1OC`, `COc1ccc(OCCCC(=O)Nc2ccc3c(c2)OCCO3)cc1` is higher in inhibition: 0% for the first, 4% for the second.

Going from `O=c1oc2c3c4c(cc2cc1-c1nc2ccccc2[nH]1)CCCN4CCC3` to `Cn1c(=O)[nH]c2cc3ccccc3cc21`, the inhibition falls from 4% to 0%.

`C=CCn1c(SCC#N)nc2c(c1=O)C(C)(C)Cc1ccccc1-2` and `Cn1c(=O)[nH]c(=O)c2[nH]c(CN3CCN(C(=O)c4ccco4)CC3)nc21` are the same in inhibition: 0% for the first, 0% for the second.

Going from `CCCOc1ccc(/C(O)=C2/C(=O)C(=O)N(CCCOC)C2c2ccncc2)cc1` (configuration not stated) to `CC(=O)c1ccc(NC(=O)c2cc(CC(C)C)on2)cc1`, the inhibition falls from 4% to 0%.

Compared with `CC1CCN(C(=O)CSc2nnc(Cc3cc(=O)[nH]c(=O)[nH]3)n2-c2ccc(Cl)cc2)CC1`, `CCN1CCN(C(=O)C2CC(c3ccc(F)cc3)=NO2)CC1` (configuration not stated) is lower in inhibition: 4% for the first, 0% for the second.

`O=C(c1ccc(NS(=O)(=O)c2cccs2)cc1)N1CCCCC1` and `N#Cc1cc2c(nc1SCC(=O)N1CCCCC1)CCCC2` are the same in inhibition: 0% for the first, 0% for the second.

For `C[C@H]1C[C@H]2[C@@H]3CCC4=CC(=O)C=C[C@]4(C)[C@@]3(Cl)[C@@H](O)C[C@]2(C)[C@@]1(O)C(=O)CO`, the inhibition was 4%.

— PubChem BioAssay
